SMILES strings stand for the structures. Values joined by “and” are separate entries in the source; they are usually repeats but may differ in a detail not shown here. Equal entries are not always repeated. Screen size: about 320,000 compounds; about 1,900 (0.59%) were called active. What follows is part of a selection rich in actives, with near analogues and random picks from the rest. Values without a mark were called inactive. Rule as the data show it: active = inhibition mostly above about 10% (no sharp cut-off); inactive = mostly below about 6.7%.

This test deals with Protein LANA1 (Human herpesvirus 8 type P (isolate GK18)) (UniProt Q9QR71). The test can be described thus: blockers of LANA interaction with H2A/H2B – biochemical, FP readout, HTS, primary screen (AID 2629). The settings on record: cell-free LANA-H2A/H2B peptide, fluorescence polarization, active compounds read high, concentration not given here.
Chain of Protein LANA1 (Human herpesvirus 8 type P (isolate GK18)) (Q9QR71 whole entry, looked up): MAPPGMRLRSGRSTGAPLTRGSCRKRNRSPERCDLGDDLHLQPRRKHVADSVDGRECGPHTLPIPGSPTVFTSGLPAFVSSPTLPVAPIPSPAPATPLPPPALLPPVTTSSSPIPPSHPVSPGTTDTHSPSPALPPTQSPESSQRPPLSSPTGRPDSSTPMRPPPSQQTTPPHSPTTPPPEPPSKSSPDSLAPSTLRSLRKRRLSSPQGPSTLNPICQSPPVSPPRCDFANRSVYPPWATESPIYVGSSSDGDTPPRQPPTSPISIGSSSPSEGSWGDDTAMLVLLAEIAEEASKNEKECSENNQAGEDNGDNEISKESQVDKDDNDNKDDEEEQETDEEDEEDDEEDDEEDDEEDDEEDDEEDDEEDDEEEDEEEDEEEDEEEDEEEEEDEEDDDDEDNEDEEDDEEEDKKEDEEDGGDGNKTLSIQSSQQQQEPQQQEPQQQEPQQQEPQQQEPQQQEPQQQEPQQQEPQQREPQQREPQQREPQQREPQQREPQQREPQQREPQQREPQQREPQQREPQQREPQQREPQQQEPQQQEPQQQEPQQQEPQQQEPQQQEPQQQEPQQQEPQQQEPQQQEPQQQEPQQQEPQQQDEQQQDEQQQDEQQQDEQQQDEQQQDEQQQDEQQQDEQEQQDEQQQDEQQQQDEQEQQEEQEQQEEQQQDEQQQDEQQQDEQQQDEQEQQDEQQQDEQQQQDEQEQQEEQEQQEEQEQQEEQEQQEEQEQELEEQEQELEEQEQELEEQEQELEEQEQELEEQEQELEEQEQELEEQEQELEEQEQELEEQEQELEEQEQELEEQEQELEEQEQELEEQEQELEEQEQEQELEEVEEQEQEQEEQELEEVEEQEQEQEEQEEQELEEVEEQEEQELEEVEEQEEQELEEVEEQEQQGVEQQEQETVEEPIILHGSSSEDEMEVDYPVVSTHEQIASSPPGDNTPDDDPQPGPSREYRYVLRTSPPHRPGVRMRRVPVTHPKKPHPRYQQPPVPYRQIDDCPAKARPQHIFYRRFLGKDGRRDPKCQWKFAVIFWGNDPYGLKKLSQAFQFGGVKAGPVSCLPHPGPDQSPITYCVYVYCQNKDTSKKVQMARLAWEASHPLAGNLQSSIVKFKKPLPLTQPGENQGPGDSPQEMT
The inhibition is the relative decrease from the control value, in per cent. On to `COc1ccc(S(=O)(=O)Nc2cccnc2)c(Cl)c1Cl`, for which the inhibition was 12.6% (active). Next, `CC1CCCN(S(=O)(=O)c2ccc(-c3ccc(=O)[nH]n3)o2)C1` (stereo not drawn): 5.98%; `Cc1ccc(C)c(NC(=O)COC(=O)CSc2ccccc2)c1`: -1.08%. Next, `COc1ccc(OCCn2ccnc2C)cc1`: -0.22%; `Oc1ccc(-c2[nH]ncc2-c2nc3ccccc3s2)c(O)c1`: 3.42%. Next, `CCn1ccnc1CN1CCCC(C(=O)c2ccc3c4c(cccc24)CC3)C1` (stereo not drawn): 25.9% (active); `c1ccc(CN=C2Nc3ccccc3CS2)nc1`: -3.85%. Take `CCN(C(=O)COC(=O)c1ccccc1O)c1cccc2ccccc12`: the inhibition was 4.86%. For the compound `COC(=O)[C@H](C(C)C)n1c(C)c(C(C)=O)c(C(C)=O)c1C`, the inhibition is -3.34%.

With `Cc1ccc(SC(C)C(=O)NCc2ccc(F)cc2)cc1` (stereo not drawn), the inhibition was -1.45%. Next, `O=S(=O)(NC1CCCCC1N1CCCCC1)c1ccc(Cl)cc1` (stereo not drawn): 9.78%. Consider `CC1=NN(C(=O)c2ccc(Br)cc2)C(O)(c2ccccc2)C1` (stereo not drawn), for which the inhibition is 15.6% (active).

As for `COc1ccc(S(=O)(=O)N2CCOCC2)cc1NC(=O)CSc1nnc(NC2CC2)s1`, the inhibition is -4.5%. Next, `O=C(Nc1nnc(-c2ccccc2)o1)c1cc(-c2cccs2)nc2ccccc12`: 14.9% (active). As for `Cc1cccc(C(=O)NCC(=O)OCC(=O)N(C)CC(=O)Nc2ccccc2Cl)c1`, the figure is -3.61%; as for `COc1ccc(OCC(=O)Nc2cc(C)c(Cl)cc2OC)c([N+](=O)[O-])c1`, 3%.

For the compound `C=C(C)CNC(=S)/N=c1\scc(C)n1CC`, the inhibition was 3.02%. Next, `O=C1C=CC(=O)N1c1ccc(N2CCCCC2)cc1`: 6.75% (active). `O=C(NCc1ccco1)/C(=C\c1cccc([N+](=O)[O-])c1)NC(=O)c1ccco1`: the inhibition is -1.25%. Next, `Cc1ccc2c(c1)C(c1ccccc1)N(C(=O)c1ccc(F)cc1)CC(=O)N2` (stereo not drawn): -6.68%. Take `Oc1ccccc1CNc1ncc(Br)cc1Br`: the inhibition is -2.38%. Next, `CC(C)(C)OC(=O)C[C@H]1C/C=C\C[C@@H](CC(=O)N[C@H](CO)Cc2ccccc2)C(=O)NC[C@@H](c2ccccc2)OC1=O`: -0.906%; `CCN(CCCCOC(=O)c1ccc(OC)c(OC)c1)C(C)Cc1ccc(OC)cc1` (stereo not drawn): 8.66% (active); `O=C(Nc1cccc(F)c1)NC1CCCCCCC1`: 0.578%.

In the case of `O=C(CNC(=O)c1ccc(-c2ccccc2)cc1)OCc1ccc(Cl)cc1`, the inhibition was -3.98%. As for `COC(=O)c1ccccc1OCC(=O)N1CCN(c2ccc(Cl)cc2)CC1`, the figure is 3.13%. Regarding `O=C(CN1CCN(c2ncccn2)CC1)Nc1ccccc1C(F)(F)F`, the inhibition was 0.982%.

In the case of `C=CCC[C@@H](Cc1ccc(F)cc1)C(=O)OC[C@H](Cc1c[nH]c2ccccc12)NC(=O)[C@@H](CC=C)CC(=O)N(CCO)Cc1ccccc1`, the inhibition was 3.67%. Next, `COc1ccc(C)cc1NC(=O)CSc1ccc(Cl)cc1`: -4.45%.

In the case of `COc1ccc(C)cc1NC(=O)CNCc1cccs1`, the inhibition was 0.209%.

Take `Cc1onc(-c2ccccc2Cl)c1C(=O)N(Cc1ccc(N(C)C)cc1)C(C)C`: the inhibition is 12.7% (active).

Regarding `Cn1c(CCc2ccccc2)nnc1SCC(N)=O`, the inhibition was -7.18%. For the compound `O=C(Cc1ccccc1Cl)N1CCOCC1`, the inhibition is -0.189%.

As to `COC(=O)[C@@H](Cc1ccccc1)NC(=O)NCCc1ccccc1`, the inhibition is -0.105%. With `Cc1cc(C=O)c(C)n1-c1ccc(NC2CCCCC2)c([N+](=O)[O-])c1`, the inhibition is 5.17%. Regarding `CCOc1ccc2nc(N(CCCN(C)C)C(=O)c3ccc(C(=O)c4ccccc4)cc3)sc2c1`, the inhibition was 2.47%. Turning to `CC(C)C(=O)Nc1ccc2c3c(cccc13)CC2`, the inhibition was 22.9% (active).

As for `COc1ccc2c(C)cc3nnnn3c2c1`, the inhibition was 6.55%. Next, `Cc1ccc(C(=O)COC(=O)CCN2C(=O)C3C4CCC(C4)C3C2=O)cc1C` (stereo not drawn): 0.254%. Regarding `CCOc1ccc2nc(N(CCN(C)C)C(=O)c3ccc4ccccc4c3)sc2c1`, the inhibition was -2.61%. Next, `CCc1nn(CCCN2CCN(c3cccc(Cl)c3)CC2)c(=O)n1CCOc1ccccc1`: -0.456% and 3%; `O=C(Nc1c(C(=O)N2CCCCC2)cnn1-c1ccccc1)c1ccco1`: 0.114%. Next, `Cc1ccc(CNC(=O)c2c(-c3ccccc3)noc2C)cc1`: -3.29%.

Source of the values: PubChem BioAssay AID2629 (Broad Institute, 2010).
